The values below come from PubChem BioAssay (Tox21).

A short description of assay [1]: Nuclear factor erythroid 2-related factor 2/antioxidant responsive element (Nrf2/ARE) small molecule agonists: qHTS cell viability counter screen in human keratinocytes (AID 1919968; active = well fitted curve in the direction sought with a large enough effect in the repeat runs; an effect the other way counts as inactive or inconclusive; note: nearly all actives have a fitted effect of over 55% in size). In short, it runs like this:
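Stably transfected HaCaT (KeratinoSens), 1,500/well. Test agents in DMSO were applied for 23 h, 37 C/5% CO2. CellTiter-Fluor was incubated 1 h before the fluorescence read.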
For orientation: Quantitative high-throughput screening tests each substance at several concentrations.

The nature of assay [2]: Nuclear factor erythroid 2-related factor 2/antioxidant responsive element (Nrf2/ARE) small molecule agonists: luciferase reporter gene qHTS assay in human keratinocytes (AID 1919969). Note: nearly all actives have a fitted effect of over 35% in size. Note: potency is the fitted concentration of half-maximal effect. For orientation: Reporter assays use an easily measured gene product as a stand-in for the process of interest.
Assay [3] addresses Gonadotropin-releasing hormone receptor (Homo sapiens) (UniProt P30968). Description: Human gonadotropin-releasing hormone receptor (GnRHR) small molecule agonists, calcium flux assay in GnRHR-HEK293 cells (AID 1920063). Note: nearly all actives have a fitted effect of over 35% in size. Summed up:
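Stable human GnRHR HEK293 line. 18 h plating, then calcium dye for 1 h at 37 C. Agonist-mode compound addition from DMSO stocks; fluorescence monitored 3 min.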

Assay [4] deals with KiSS-1 receptor (Homo sapiens) (UniProt Q969F8). Put plainly: Human kisspeptin (KISS1R) small molecule agonists, calcium flux assay in KISS1R-HEK293 cells (AID 1920064; active = well fitted curve in the direction sought with a large enough effect in the repeat runs; an effect the other way counts as inactive or inconclusive). In short, it runs like this:
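After overnight (18 h) culture at 37 C/5% CO2, human KISS1R-HEK293 cells received calcium dye for 1 h, then test compound; emission at 540 nm (excitation 480 nm) was tracked for 3 min.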
(In general: Calcium flux is commonly read through the fluorescence of an indicator in the cells.)

Assay [5] can be described thus: G protein-coupled receptor (GPCR) small molecule agonists, calcium flux assay: HEK293 wild type cell line counter screen (AID 1920065). In short, it runs like this:
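Following 18 h incubation at 37 C/5% CO2, plates got calcium dye for 1 h; compounds, ATP or DMSO were then pinned in and fluorescence followed kinetically (480/540 nm).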

A short description of assay [6]: p53 small molecule agonists, cell-based qHTS assay with human liver microsomes (AID 1963577). In short, it runs like this:
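Compounds act here after metabolic activation: human liver microsomes and NADPH, both at 0.5 mg/mL final, were co-added to p53RE-bla cells. Incubation ran 16 h at 37 C, followed by LiveBLAzer detection.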

A short description of assay [7]: p53 small molecule agonists, cell-based qHTS assay with rat liver microsomes (AID 1963578). Note: potency is the fitted concentration of half-maximal effect. In short, it runs like this: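 Read-out is beta-lactamase reporter fluorescence (LiveBLAzer, 2 h, room temperature, dark) in p53RE-bla cells treated 16 h at 37 C with compound, rat liver microsomes and NADPH, both 0.5 mg/mL final.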
Assay [8] can be described thus: p53 small molecule agonists, cell-based qHTS assay with human liver microsomes: qHTS cell viability counter screen (AID 1963579). Note: nearly all actives have a fitted effect of over 45% in size. Summed up: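 Cells carrying the p53 response-element beta-lactamase reporter are treated for 16 h at 37 C with test compounds in the presence of human liver microsomes and NADPH (both 0.5 mg/mL final); ATP-based CellTiter-Glo luminescence then reports viability.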

The nature of assay [9]: p53 small molecule agonists, cell-based qHTS assay: qHTS cell viability counter screen (AID 1963581). Note: nearly all actives have a fitted effect of over 45% in size. Summed up: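 qHTS counter screen: 16 h compound exposure at 37 C of p53RE-bla HCT-116 cells (4,000 per well, seeded 5 h prior), cell viability by ATP luminescence.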
A short description of assay [10]: p53 small molecule agonists, cell-based qHTS assay (AID 1963582; active = well fitted activation curve with a large enough effect in the signal ratio in the repeat runs, not every such curve was filed as active; the % refers to the signal ratio; note: potency is the fitted concentration of half-maximal effect). Summed up:
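Measured: fluorescence from cleaved LiveBLAzer substrate. System: p53RE-bla cells, 16 h compound treatment at 37 C, 2 h substrate step at room temperature.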

Assay [11] deals with Beta-2 adrenergic receptor (Homo sapiens) (UniProt P07550). Put plainly: Adrenergic beta2 receptor (ADRB2) small molecule antagonists, cell-based qHTS assay (AID 1963592). Note: series mostly up to about 92 µM; nearly all actives have a fitted effect of over 50% in size. In short, it runs like this:
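Assay format: CHO-ADRB2 cells, 18-20hr seeding at 37C/5% CO2, then compound plus 1nM isoproterenol agonist mix for 0.5hr RT. Homogeneous time-resolved fluorescence cAMP detection after 1hr, expressed as 665/615 nm ratio.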

For assay [12], the target named is D(2) dopamine receptor (Homo sapiens) (UniProt P14416). Description: Dopamine D2 receptor (DRD2) small molecule agonists, cell-based qHTS assay (AID 1963594). Note: nearly all actives have a fitted effect of over 35% in size. In short, it runs like this:
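HEK293 cells stably expressing DRD2 were cultured 24 h at 37 C, then given Ro20-1724 (0.1 mM final) and compounds for 10 min at room temperature. NKH477 (200nM) was then added for 30 min. cAMP was read by HTRF.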

Assay [13] has the same target. Description: Dopamine D2 receptor (DRD2) small molecule antagonists, cell-based qHTS assay (AID 1963595; active = well fitted inhibition curve with a large enough effect in the signal ratio in the repeat runs, with a control signal flat; the % refers to the signal ratio). In short, it runs like this:
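HTRF cAMP read-out at 665 and 620 nm emission (340 nm excitation). Antagonist mode: compounds were tested against 12 nM quinpirole in DRD2-HEK293 cells, with 200 nM NKH477 raising cAMP and 0.1 mM Ro20-1724 blocking its breakdown.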

Assay [14] can be described thus: p53 small molecule agonists, cell-based qHTS assay with rat liver microsomes: qHTS cell viability counter screen (AID 1963580). Note: nearly all actives have a fitted effect of over 45% in size. In short, it runs like this: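 Luminescent ATP readout (CellTiter-Glo, 30 min at room temperature) reports viability of p53RE-bla HCT-116 cells after 16 h at 37 C with test compounds under metabolic activation by rat liver microsomes and NADPH at 0.5 mg/mL final each.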

Assay [15] concerns the target 5-hydroxytryptamine receptor 2A (Homo sapiens) (UniProt P28223). Put plainly: 5-hydroxytryptamine receptor 2A (HTR2A) small molecule antagonists, cell-based qHTS assay (AID 1963586). Note: nearly all actives have a fitted effect of over 45% in size. In short, it runs like this:
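CHO cells stably expressing human HTR2A were plated for 18 h at 37 C, then loaded with calcium dye for 1 h. Compounds were preincubated 5 min at room temperature before DOI (4 nM solution) was added. Kinetic fluorescence was read for 3 min.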

Assay [16] deals with Muscarinic acetylcholine receptor M1 (Homo sapiens) (UniProt P11229). Put plainly: Cholinergic receptor muscarinic 1 (CHRM1) small molecule antagonists, cell-based qHTS assay (AID 1963588). Note: nearly all actives have a fitted effect of over 40% in size. Summed up:
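Compounds were tested at 15 concentrations in three independent runs. Dye-loaded CHRM1-CHO cells were exposed 5 min at room temperature before stimulation by acetylcholine added at 50nM. Intracellular calcium was read kinetically on FDSS for 3 min.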

Assay [17] shares this target. Put plainly: Cholinergic receptor muscarinic 1 (CHRM1) small molecule agonists, cell-based qHTS assay (AID 1963589). Note: nearly all actives have a fitted effect of over 35% in size. In short, it runs like this:
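Kinetic fluorescence (1 s intervals) of calcium-sensitive dye in human M1 CHO cells after compound addition; cells pre-incubated 18 h at 37 C/5% CO2 and dye-loaded 1 h.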

Assay [18] is described as follows: cAMP Responsive Elements (CRE) small molecule agonists, cell-based qHTS assay (AID 1963590). In short, it runs like this: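 Test agents in DMSO were incubated 3 h at 37 C/5% CO2 with CRE-bla HEK 293T cells seeded 18 h earlier; LiveBLAzer B/G FRET substrate was added and read after 2 h at room temperature.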
A short description of assay [19]: cAMP Responsive Elements (CRE) small molecule antagonists, cell-based qHTS assay (AID 1963591; active = well fitted inhibition curve with a large enough effect in the signal ratio in the repeat runs, not every such curve was filed as active; the % refers to the signal ratio). Summed up: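 Reporter line CRE-bla HEK 293T in dialyzed-FBS DMEM; cells preincubated 18 h, treated 3 h with compound plus NKH477 (0.25 uM final); LiveBLAzer FRET, 2 h RT.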
The target of assay [20] is 5-hydroxytryptamine receptor 2A (Homo sapiens) (UniProt P28223). Put plainly: 5-hydroxytryptamine receptor 2A (HTR2A) small molecule agonists, cell-based qHTS assay (AID 1963587). Note: nearly all actives have a fitted effect of over 30% in size. Summed up: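 HTR2A-CHO cells, plated 18 h at 37 C/5% CO2, dye-loaded 1 h at 37 C; compounds in DMSO added by pin tool (agonist mode). Intracellular calcium flux read as kinetic fluorescence on FDSS over 2 min at 1 s intervals.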
5-hydroxytryptamine receptor 2A (Homo sapiens), sequence (P28223 whole entry, looked up): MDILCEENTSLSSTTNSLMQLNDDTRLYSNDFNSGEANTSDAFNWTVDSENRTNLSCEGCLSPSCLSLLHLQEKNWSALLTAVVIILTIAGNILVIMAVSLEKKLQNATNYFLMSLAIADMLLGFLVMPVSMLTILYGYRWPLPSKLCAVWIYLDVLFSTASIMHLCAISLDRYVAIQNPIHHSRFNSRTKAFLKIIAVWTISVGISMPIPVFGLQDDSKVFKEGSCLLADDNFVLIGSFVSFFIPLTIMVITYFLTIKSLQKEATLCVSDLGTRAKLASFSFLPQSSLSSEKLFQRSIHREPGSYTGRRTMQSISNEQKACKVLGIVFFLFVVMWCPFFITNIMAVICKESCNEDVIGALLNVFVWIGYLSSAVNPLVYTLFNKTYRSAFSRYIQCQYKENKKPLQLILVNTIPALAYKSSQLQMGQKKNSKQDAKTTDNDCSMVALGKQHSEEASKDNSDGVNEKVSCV

Where “and” joins values, the source holds several entries; their conditions need not be identical. Identical values can stand only once. Records with an inconclusive call do not appear. The source holds several records for some structures; these can differ, active in one and inactive in another. Calls of active or inactive are those of the source. Unless noted, calls come from the whole dose curve.

Gonadotropin-releasing hormone receptor (Homo sapiens), sequence (P30968 whole entry, looked up): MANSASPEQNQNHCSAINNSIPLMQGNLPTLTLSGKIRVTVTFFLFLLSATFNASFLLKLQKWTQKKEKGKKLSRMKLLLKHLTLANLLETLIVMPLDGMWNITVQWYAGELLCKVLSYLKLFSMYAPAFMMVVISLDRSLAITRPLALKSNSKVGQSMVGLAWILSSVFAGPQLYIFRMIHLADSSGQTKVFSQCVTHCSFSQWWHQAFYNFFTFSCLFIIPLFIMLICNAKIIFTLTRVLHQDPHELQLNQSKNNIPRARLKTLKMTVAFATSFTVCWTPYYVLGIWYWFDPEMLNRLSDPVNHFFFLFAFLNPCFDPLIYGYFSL
KiSS-1 receptor (Homo sapiens), sequence (Q969F8 whole entry, looked up): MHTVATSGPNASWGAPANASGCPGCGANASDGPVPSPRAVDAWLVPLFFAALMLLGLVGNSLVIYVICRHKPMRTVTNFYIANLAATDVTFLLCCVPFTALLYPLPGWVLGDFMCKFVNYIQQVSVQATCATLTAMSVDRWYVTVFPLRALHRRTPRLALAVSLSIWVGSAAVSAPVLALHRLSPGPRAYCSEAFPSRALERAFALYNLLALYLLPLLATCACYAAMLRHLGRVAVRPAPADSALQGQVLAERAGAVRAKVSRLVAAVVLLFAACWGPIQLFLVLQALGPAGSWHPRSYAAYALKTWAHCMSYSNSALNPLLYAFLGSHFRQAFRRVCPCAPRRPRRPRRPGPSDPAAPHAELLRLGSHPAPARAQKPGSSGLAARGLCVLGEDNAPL
D(2) dopamine receptor (Homo sapiens), sequence (P14416 whole entry, looked up): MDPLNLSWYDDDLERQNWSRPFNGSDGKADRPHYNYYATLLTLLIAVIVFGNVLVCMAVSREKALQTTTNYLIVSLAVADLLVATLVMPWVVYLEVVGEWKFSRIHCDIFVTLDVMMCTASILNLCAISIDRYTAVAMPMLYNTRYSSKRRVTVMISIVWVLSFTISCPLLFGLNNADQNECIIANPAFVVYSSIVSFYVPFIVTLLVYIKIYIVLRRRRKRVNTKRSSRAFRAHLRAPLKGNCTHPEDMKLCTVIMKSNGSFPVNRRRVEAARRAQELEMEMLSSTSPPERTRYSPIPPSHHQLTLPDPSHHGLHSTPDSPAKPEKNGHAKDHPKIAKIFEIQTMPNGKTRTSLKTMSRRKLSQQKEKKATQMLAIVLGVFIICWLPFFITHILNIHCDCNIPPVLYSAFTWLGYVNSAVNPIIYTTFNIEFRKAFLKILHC
Muscarinic acetylcholine receptor M1 (Homo sapiens), sequence (P11229 whole entry, looked up): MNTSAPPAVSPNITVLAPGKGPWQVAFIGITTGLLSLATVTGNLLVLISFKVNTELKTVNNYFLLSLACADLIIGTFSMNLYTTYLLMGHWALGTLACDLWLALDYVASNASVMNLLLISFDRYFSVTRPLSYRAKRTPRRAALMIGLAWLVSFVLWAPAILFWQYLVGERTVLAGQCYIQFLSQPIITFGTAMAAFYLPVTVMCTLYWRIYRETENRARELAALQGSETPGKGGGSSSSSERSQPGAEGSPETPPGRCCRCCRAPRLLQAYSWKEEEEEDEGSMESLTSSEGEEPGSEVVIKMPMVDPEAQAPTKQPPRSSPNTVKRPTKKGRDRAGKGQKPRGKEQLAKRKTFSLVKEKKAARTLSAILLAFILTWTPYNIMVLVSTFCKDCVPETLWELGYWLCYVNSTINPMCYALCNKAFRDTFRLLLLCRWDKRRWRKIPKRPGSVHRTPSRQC
Beta-2 adrenergic receptor (Homo sapiens), sequence (P07550 whole entry, looked up): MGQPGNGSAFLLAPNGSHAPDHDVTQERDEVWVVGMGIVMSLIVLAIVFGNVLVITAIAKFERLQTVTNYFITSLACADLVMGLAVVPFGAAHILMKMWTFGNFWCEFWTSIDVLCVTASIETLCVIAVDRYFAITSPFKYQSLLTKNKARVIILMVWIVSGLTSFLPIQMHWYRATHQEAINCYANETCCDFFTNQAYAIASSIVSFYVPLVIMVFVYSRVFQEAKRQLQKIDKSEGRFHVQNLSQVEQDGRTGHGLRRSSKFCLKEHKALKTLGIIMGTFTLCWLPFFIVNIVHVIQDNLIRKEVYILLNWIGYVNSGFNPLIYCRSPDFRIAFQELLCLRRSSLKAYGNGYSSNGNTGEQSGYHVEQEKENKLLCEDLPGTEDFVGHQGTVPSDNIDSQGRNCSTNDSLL

As for `C#C[C@]1(O)CC[C@H]2[C@@H]3CCc4cc(O)ccc4[C@H]3CC[C@@]21C`, the Potency result in [1], in assay [2], in assay [3], in [4], in assay [5] and in assay [6] was “inactive” in each case. In addition, the Potency entry in assay [7], in assay [8], in assay [9], in assay [11], in [12] and in assay [13] was “inactive” each time. Further, the Potency in assay [10] was 16.1 µM (active).

With `CN1C(=O)CC[C@H]1c1cccnc1`, the Potency result in assay [1], in assay [2], in assay [3], in assay [4], in assay [5] and in assay [6] was “inactive” throughout. Also, the Potency result in assay [7], in [8], in assay [14], in [10], in assay [15] and in [16] was “inactive” each time. Besides, the Potency entry in assay [17], in [18], in assay [19], in [11], in [12] and in [13] was “inactive” throughout.

Regarding `CC(C)(C)NC(=O)[C@H]1CC[C@H]2[C@@H]3CC[C@H]4NC(=O)C=C[C@]4(C)[C@H]3CC[C@]12C`, the Potency entry in [1], in assay [2], in assay [3], in assay [4], in assay [5] and in [6] was “inactive” each time. Also, the Potency result in [7], in assay [8], in assay [14], in [10], in assay [11] and in [12] was “inactive” in each case. Moreover, the Potency entry in assay [13] was “inactive”.

For the molecule `Nc1ccc(S(=O)(=O)c2ccc(N)cc2)cc1`, the Potency result in [1], in [3], in assay [4], in assay [5], in assay [6] and in assay [7] was “inactive” throughout. Besides, the Potency result in assay [8], in [9], in [10], in [15], in assay [20] and in assay [16] was “inactive” throughout. Besides, the Potency entry in [17], in assay [18], in assay [19], in assay [11], in [12] and in assay [13] was “inactive” in each case. The Potency entry in assay [2] is “inactive and 27.3 µM (active)”.

On to `COC(=O)CCC(=O)OC`, for which the Potency entry in assay [1], in [2], in assay [3], in assay [4], in [5] and in assay [6] was “inactive” in each case. In addition, the Potency result in [7], in [8], in assay [9], in assay [10], in [15] and in assay [20] was “inactive” each time. Further, the Potency entry in assay [17], in assay [18], in assay [19], in assay [11], in assay [12] and in assay [13] was “inactive” in each case.

Turning to `Cc1cc(=O)oc2cc(O)ccc12`, the Potency entry in [1], in assay [2], in assay [3], in assay [4], in assay [5] and in assay [6] was “inactive” throughout. Also, the Potency entry in [8], in [14], in [15], in [20], in assay [16] and in [17] was “inactive” each time. Further, the Potency result in assay [18], in [11], in assay [12] and in [13] was “inactive” each time. Also, in [7], the Potency was 36.3 µM (active) and 22.9 µM (active).

Regarding `N[C@@H](Cc1cc(I)c(Oc2ccc(O)c(I)c2)c(I)c1)C(=O)O`, the Potency entry in assay [1], in [2], in [3], in [4], in [5] and in [6] was “inactive” in each case. For the same molecule, the Potency result in [7], in assay [8], in [9], in assay [10], in assay [18] and in assay [19] was “inactive” each time. Moreover, the Potency entry in [11] and in assay [12] was “inactive” throughout.

On to `CC(C)=CCC/C(C)=C\CO`, for which the Potency entry in assay [1], in [2], in assay [3], in assay [4], in assay [5] and in assay [6] was “inactive” throughout. Also, the Potency entry in assay [7], in assay [8], in assay [9], in [10], in [18] and in assay [19] was “inactive” throughout. The Potency result in assay [11], in assay [12] and in [13] was “inactive” each time.
